Bioassay records from PubChem.
Eya2 phos inh: blocks the phosphatase activity of human Eya2. recombinant Eya2, OMFP fluorescence dephosphorylation (OMFP is methylfluorescein phosphate). Potency, µM (titrated, usually from 76.9 µM), without a hit: top-dose activity, negative = inhibition, hits mostly inhibitors. actives 0.006% (n = 330,000). AID 488837; further: on the % scale 0 is the no-effect control and ±100 the full control effect
Target sequence (O00167 whole entry, looked up): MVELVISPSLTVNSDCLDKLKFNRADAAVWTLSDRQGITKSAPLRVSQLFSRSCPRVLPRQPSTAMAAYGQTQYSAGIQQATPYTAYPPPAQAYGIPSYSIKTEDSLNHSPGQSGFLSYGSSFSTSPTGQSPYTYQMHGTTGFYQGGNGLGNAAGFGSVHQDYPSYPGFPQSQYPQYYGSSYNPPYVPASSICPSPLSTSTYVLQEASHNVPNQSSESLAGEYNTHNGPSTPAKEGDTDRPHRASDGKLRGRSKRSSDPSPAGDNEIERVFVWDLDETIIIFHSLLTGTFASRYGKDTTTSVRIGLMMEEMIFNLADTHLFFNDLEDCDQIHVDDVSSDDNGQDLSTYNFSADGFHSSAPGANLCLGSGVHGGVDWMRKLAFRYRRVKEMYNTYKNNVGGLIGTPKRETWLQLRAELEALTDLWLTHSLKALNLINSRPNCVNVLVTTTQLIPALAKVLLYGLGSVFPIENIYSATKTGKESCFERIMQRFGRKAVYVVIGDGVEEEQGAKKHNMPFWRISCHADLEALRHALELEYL
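Eya2 protein (added as 0.2 uM solution) was preincubated with compound for 10 min at ambient temperature in 50 mM HEPES pH 7.5, 50 mM NaCl, 5 uM MgCl2, 0.05% BSA, 1 mM DTT. OMFP (added at 50 uM) then reacted 10 min; fluorescence read at 485/525 nm.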
Integrin act MD: activators of alpha7 integrin expression for muscular dystrophy; alpha7betagal myoblasts, beta-gal FDG fluorescence, 48 h; Potency, µM (top dose mostly 38.3 µM), inactives show top-dose activation, most hits filed as activators; actives 0.064% (n = 350,000); AID 624291;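 further: 100% = response of the positive control SU9516; nearly all actives have a fitted effect of over 60% in size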
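Alpha7betagal+/- myoblasts (passage 13) were plated 16-24 hr, then exposed to compounds (1:260 dilution of DMSO stock) for 48 hours at 37C. After MPER lysis, β-galactosidase reporter activity was read as FDG fluorescence (ex 480/em 540) after 30 minutes.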
USP2a block: inhibitors of human ubiquitin-specific protease USP2a | AID 463254 | actives 0.01% (n = 330,000) | Potency, µM (series often up to 38.3 µM), without a hit: at the highest dose activity change, negative = inhibition, hits mostly inhibitors | USP2 core, Ub-CHOP2 coupled fluorogenic reporter, 485/531;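 further: plate controls were DMSO wells for no effect and full inhibition by NEM control for full effect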
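Cell-free coupled assay: 10nM USP2 core preincubated 30min RT with compound in Tris-HCl pH 8.0/CaCl2/CHAPS buffer, then 25nM Ub-CHOP2 and 25nM reporter substrate; fluorescence (Ex 485/Em 531) read after 60min RT, normalized to NEM inhibition, concentration-response curves fitted.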
Mm-Cpn inhibitor: inhibitors of Methanococcus maripaludis chaperonin TRiC (MmCpn) | purified Mm-Cpn ATPase, ADP Transcreener TR-FRET | Potency, µM (highest dose often 76.9 µM), inactives show at the highest dose activity, negative = inhibition, actives largely listed as inhibitors | AID 504842 | actives 0.031% (n = 330,000); further: on the % scale 0 is the no-effect control and ±100 the full control effect; nearly all actives have a fitted effect of over 80% in size
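ATP (10 uM final) was added to archaeal chaperonin (25 nM final) after 10 min exposure to test compound at 37°C; after 30 min further incubation, ADP was detected by competitive TR-FRET.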
p53 reactivation: restores transcriptional activity of mutant p53; H1299 p53-A138V BP100-luciferase reporter, luminescence, 24 h; Potency, µM (titrated, usually from 92.2 µM), for the others: at the highest dose activity change, positive = activation, usual class: activators; actives 0.063% (n = 320,000); further: % of control where 0% means no effect; nearly all actives have a fitted effect of over 45% in size
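p53-null H1299 cells stably carrying temperature-sensitive p53-A138V and a BP100-luciferase reporter were pinned with compounds (4-point, 1:5 series) and held 24 hrs at 37 deg C. Luminescence was read 10 min after detection reagent.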
ClpP mod: qHTS Assay for Activators of ClpP. ATP-dependent Clp protease proteolytic subunit (Bacillus subtilis (strain 168)), P80244. purified B. subtilis ClpP, FRET peptide cleavage, 20 min. Potency, µM (titrated, usually from 57.5 µM), without a hit: at the top dose activity change, negative = active. actives 1.9% (n = 340,000). AID 651965, 2013; active means well fitted falling curve with a large enough effect; inconclusive means small, poorly fitted or top-dose-only effect; inactive means no such curve, though single readings can be large or run the other way; further: the source files actives as falling curves though it sought activators and does not explain the sign; nearly all actives have a fitted effect of over 65% in size
Target sequence (P80244 whole entry, looked up): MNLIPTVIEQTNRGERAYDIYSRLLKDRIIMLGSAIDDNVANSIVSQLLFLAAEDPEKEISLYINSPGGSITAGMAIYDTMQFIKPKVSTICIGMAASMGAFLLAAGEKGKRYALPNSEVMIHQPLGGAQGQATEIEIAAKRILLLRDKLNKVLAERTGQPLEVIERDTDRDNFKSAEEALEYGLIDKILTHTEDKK
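Purified B. subtilis ClpP, 10 microg/mL final in Tris/HCl pH8 with KCl, BSA, glycerol and Tween-20, cleaved an Abz/nitrotyrosine-quenched decapeptide. Fluorescence (ex 320, em 430) was read at 0 and 20 min at room temperature. Delta was normalized to 5.8 microM ADEP and DMSO/no-enzyme controls.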
ClpP inh valid: validation of B. subtilis ClpP protease hits (inhibitors); shares compounds with ClpP mod; purified B. subtilis ClpP, FRET-FV substrate cleavage, 20 min; Potency, µM (series often up to 57.5 µM), inactives show top-dose activity change, negative = inhibition, usual class: inhibitors; actives 40% (n = 470); AID 743245; further: on the % scale 0 is the no-effect control and ±100 the full control effect; nearly all actives have a fitted effect of over 70% in size
An asterisk follows results filed as active; ? = inconclusive; . = no result shown; [ ] = another dose, or the depositor's remark. The full list was thinned out, with hits kept by preference. Unless noted, the call rests on the fitted dose curve; in most records, active means well fitted curve in the direction sought with a large enough effect; inconclusive means small, poorly fitted or top-dose-only effect, or another doubt; inactive means no such curve, though single readings can be large; an effect the other way counts as inactive or inconclusive. Potency means the concentration at half of the fitted maximal effect.

SMILES	Eya2 phos inh	Integrin act MD	USP2a block	Mm-Cpn inhibitor	p53 reactivation	ClpP mod	ClpP inh valid
CCCN1CNc2c(c(=O)[nH]c(=S)n2CCc2cc(OC)cc(OC)c2)C1	.	.	.	.	.	0.6%	.
COc1ccccc1NC(=O)C1=C(C)Nc2nc(SCc3cc(C)ccc3C)nn2C1c1ccccc1 (centres undefined)	.	.	.	.	.	1.1%	.
O=C(NCc1ccc(Cl)cc1)c1ccc(OCC2CCCO2)cc1 (centres undefined)	-2.6%	34.8%	-0.4%	2.2%	-1.5%	-0.6%	.
CCC(=O)Oc1ccc2c(C)cc(=O)oc2c1C	14.3%	14.8%	-0.9%	-2.1%	12.8%	52.0%	.
O=C(CC(NC(=O)c1ccccc1)c1ccccc1)OCc1nc(-c2cccc(Cl)c2)no1 (centres undefined)	.	.	.	.	.	2.5%	.
Cc1ccc(Cn2c(SCC(=O)NCc3ccccc3Cl)nc3ccsc3c2=O)cc1	.	.	.	.	.	2.4%	.
Cc1c(C(=O)Nc2ccc(-c3nc4cc(Cl)ccc4o3)cc2)oc2ccccc12	.	.	.	.	.	8.91µM*	15.3µM*
Cc1ccnc2ccc(N)cc12	.	.	.	.	.	-13.2%	.
CCCCN(CCCNC(=O)CN1N=C(c2ccc(C)cc2)CCC1=O)c1ccccc1	.	.	.	.	.	0.3%	.
Cn1c(-c2ccccc2)cc2ccccc21	-8.3%	?	-1.3%	-2.6%	1.5%	1.5%	.
O=C(NCc1ccccc1)C(c1cc2ccccc2o1)n1c(=O)c(-c2cc3ccccc3[nH]2)nc2ccccc21 (centres undefined)	.	.	.	.	.	38.0%	-4.2%
Cc1cc(N2CCOCC2)nc2ccc(NC(=O)CCC(=O)N3CCCCC3)cc12	18.8%	35.5%[7.66 µM]	-0.9%	1.7%	62.7%	7.08µM*	24.3µM*
COc1ccc(-c2cc(C(=O)NCCc3ccccc3)c3c(-c4ccccc4)[nH]nc3n2)cc1OC	.	.	.	.	.	395.5%	24.3µM*
Cc1cc(N2CCCCC2)nc2ccc(NC(=O)c3ccc(F)cc3)cc12	.	.	.	.	.	22.7%	-8.2%
COC(=O)c1cc(Cl)c(NC(=O)c2cc3ccccc3o2)cc1OC	9.7%	27.7%	-0.1%	0.9%	-1.1%	36.7%	-26.4%
CCN(CC)C(=O)c1c2c(nc3ccccc13)-c1ccccc1CC2	-9.2%	-9.5%	-0.1%	0.0%	-4.9%	8.91µM*	21.7µM*
COc1ccc(NS(=O)(=O)c2ccc(C)c(C(=O)NNC(=O)c3ccccc3O)c2)cc1	-9.7%	-7.1%	1.0%	3.1%	-6.3%	71.7%	0.3%
CCOC(=O)CSc1nnc(-c2ccccc2NC(=O)c2ccccc2)o1	32.0%	6.7%	1.1%	2.0%	-11.2%	-25.2%	.
O=C(c1ccc2c(=O)n(CCc3ccccc3)c(=O)[nH]c2c1)N1CCN(C(=O)c2ccco2)CC1	.	.	.	.	.	-15.3%	.
Cc1ccc(S(=O)(=O)N2CCN(C(=O)CN3CCCSc4ccccc43)CC2)cc1	11.6%	-26.3%	4.3%	-4.5%	0.8%	39.9%	-2.6%
Cc1ccc(NC(=O)Cn2c(=O)n(CCC(C)C)c(=O)c3cccnc32)cc1C	.	.	.	.	.	70.9%	4.5%
COc1ccc(S(=O)(=O)N2CCN(CC(=O)Nc3cc(OC)cc(OC)c3)CC2)cc1	-6.4%	-23.1%	-1.1%	0.9%	4.3%	66.3%	1.4%
COc1ccc(NC(=O)C(c2cc3ccccc3o2)n2c(=O)c(-c3cc4ccccc4[nH]3)nc3ccccc32)cc1 (centres undefined)	.	.	.	.	.	33.5%	-1.5%
CCOC(=O)N1CCC(Nc2nc3ccccc3n3nnnc23)CC1	0.5%	-15.7%	4.0%	1.7%	5.9%	25.1µM*	19.3µM*
COc1cc(N)c(NC(=O)/C=C/c2nc3cc(OC)c(OC)cc3[nH]2)cc1OC	.	.	.	.	.	4.4%	.
SMILES	Eya2 phos inh	Integrin act MD	USP2a block	Mm-Cpn inhibitor	p53 reactivation	ClpP mod	ClpP inh valid
CC(=O)Nc1ccc(Nc2ncnc3c2c(-c2ccccc2)cn3-c2ccccc2)cc1	.	.	.	.	.	-11.7%	.
Cc1cc(C)cc(NC(=O)C2CCCN(c3nnc(C)c4c(C)n(-c5ccccc5)nc34)C2)c1 (centres undefined)	.	.	.	.	.	3.8%	.
Cc1cccn2cc(-c3ccc(S(=O)(=O)N4CCOCC4)cc3)nc12	17.5%	11.5%	1.8%	-3.4%	1.1%	3.16µM*	3.85µM*
Cc1ccc(C)c(NC(=O)C(OC(=O)c2cnc(C)cn2)c2ccccc2)c1 (centres undefined)	18.1%	-7.7%	2.2%	0.7%	0.9%	91.8%	0.2%
COc1c([N+](=O)[O-])ccc(N)c1N	.	.	.	.	.	1.1%	.
COc1ccc(-c2sc(N)nc2-c2ccccc2)cc1	.	.	.	.	.	-0.1%	.
COc1cccc2c1cc1c(=O)n(CC(=O)NCc3ccco3)nc(C)n12	.	.	.	.	.	3.55µM*	?
COc1ccc(NC(=O)C2=C(C)Nc3nc(SCc4ccc(C)cc4C)nn3C2c2cccc(OC)c2OC)cc1 (centres undefined)	.	.	.	.	.	80.5%	-19.1%
CC(C)CCOc1ccc(-c2c(=O)n(OCc3ccc([N+](=O)[O-])cc3)c3ccccc3[n+]2[O-])cc1	-5.7%	5.1%	-0.1%	0.2%	0.8%	2.0%	.
CC(=O)Nc1ccc(NC(=O)c2ccc(N(C)S(=O)(=O)c3ccc(C)cc3)cc2)cc1	-6.8%	25.1%	0.2%	-7.4%	-4.3%	100.7%	?
Cc1cc(S(=O)(=O)NCCc2ccccc2)ccc1-n1cnnn1	-0.3%	-16.4%	0.1%	2.4%	-0.4%	.	.
COc1cc2[nH]c(=O)n(CCC(=O)NCCCN3CCN(c4ccccc4F)CC3)c(=O)c2cc1OC	7.6%	3.6%	-0.7%	0.3%	-0.3%	.	.
Cc1ccc(-n2ncc3c(NC(C)c4ccccc4)ncnc32)cc1 (centres undefined)	.	.	.	.	.	4.1%	.
Fc1cc2nc(-c3ccncc3)[nH]c2cc1F	2.9%	9.8%	-1.6%	0.6%	28.9%	3.16µM*	17.2µM*
COc1cccc(C(=O)N(Cc2ccco2)c2ccccn2)c1	.	.	.	.	.	-1.2%	.
Cc1cc(N2CCOCC2)n2nc(-c3cccc(F)c3)cc2n1	-33.3%	4.5%	1.1%	1.8%	-17.4%	?	.
O=C(CCOc1ccccc1)Nc1ccc(Br)cc1	2.8%	3.4%	0.9%	-0.7%	.	7.94µM*	0.2%
Clc1ccc(-c2csc3ncnc(Sc4nnnn4-c4ccccc4)c23)cc1	.	.	.	.	.	-13.5%	.
